These results are taken from ChEMBL document CHEMBL3433997, “St. Jude Leishmania screening dataset” (2016).

Common to all, as to type: functional
Assay [1] concerns the target Solute carrier family 2, facilitated glucose transporter member 1 (Homo sapiens) (UniProt P11166). In words: ST_JUDE_LEISH: Cytotoxicity at 2uM final concentration against transgenic Leishmania Mexicana promastigotes LmGLUT1 that are glucose transport deficient and complemented with the human glucose transporter GLUT1. Activity is measured by DNA content using SYBR green in vitro.

In assay [2] the target is Hexose transporter 1 (Plasmodium falciparum) (UniProt O97467). Nature of the assay: ST_JUDE_LEISH: Cytotoxicity at 2uM final concentration against transgenic Leishmania Mexicana promastigotes LmPfHT that are glucose transport deficient and complemented with the Plasmodium falciparum hexose transporter. Activity is measured by DNA content using SYBR green in vitro.
The target of assay [3] is Glucose transporter (Leishmania mexicana) (UniProt O61059). In words: ST_JUDE_LEISH: Cytotoxicity at 2uM final concentration against transgenic Leishmania Mexicana promastigotes LmGT2 that are glucose transport deficient and complemented with the L. Mexicana glucose transporter 2. Activity is measured by DNA content using SYBR green in vitro.

Sequence of Solute carrier family 2, facilitated glucose transporter member 1 (Homo sapiens) (P11166 whole entry): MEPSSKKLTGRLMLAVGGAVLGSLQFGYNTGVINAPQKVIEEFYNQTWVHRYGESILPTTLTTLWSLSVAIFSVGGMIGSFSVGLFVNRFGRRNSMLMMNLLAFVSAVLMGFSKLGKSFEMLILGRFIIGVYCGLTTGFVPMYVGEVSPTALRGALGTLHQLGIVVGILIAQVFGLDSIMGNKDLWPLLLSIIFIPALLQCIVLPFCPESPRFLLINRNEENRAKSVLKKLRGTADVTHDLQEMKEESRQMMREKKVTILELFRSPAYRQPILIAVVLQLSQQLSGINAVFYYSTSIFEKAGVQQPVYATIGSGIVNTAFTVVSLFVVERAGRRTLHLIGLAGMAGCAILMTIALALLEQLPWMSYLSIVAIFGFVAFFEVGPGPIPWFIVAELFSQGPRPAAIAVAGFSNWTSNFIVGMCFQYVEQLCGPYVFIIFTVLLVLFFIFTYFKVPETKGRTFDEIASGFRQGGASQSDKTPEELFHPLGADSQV

In the case of `CC1(C)OC[C@]2(C)[C@@H](CC[C@]3(C)C4=CC(=O)CCC4CC[C@@H]23)O1` (stereo partly specified), the inhibition worked out at 0.57% in assay [1], 1.6% in assay [2] and 2.59% in assay [3].
On the same counts, the results for `O=C(Nc1ccc2c(c1)CCC2)c1ccc(N2CCN(c3ccncc3)CC2)cn1` are 11.7%, 12.8% and 14.7%.
On the same counts, the results for `FC(F)(F)c1ccc2[nH]c(-c3ccc(-c4cccc(CNCCc5cccnc5)c4)s3)nc2c1` are 3.04%, 2.04% and 4.6%.
On the same counts, the results for `Clc1ccc(OCc2ccccc2)c(-c2nc(-c3nc4ncc(Br)cc4[nH]3)cs2)c1` are 4.08%, 4.1% and 1.99%.
`COc1cc2c(cc1NC(=O)CN1CCN(C(=O)c3ccco3)CC1)oc1ccccc12`: the inhibition in assay [1] was 4.29%; in assay [2], 2.47%; in assay [3] it was -0.96%.
On the same counts, the results for `COc1ccc(C=C2SC(=O)N=C2Nc2ccccc2)c(OC)c1` are 6.71%, 5.61% and 2.58%.
In the case of `CC(C)CNC(=O)c1ccc(-c2cccc(CN3CCC(N4CCCC4)CC3)c2)nc1`, the inhibition in assay [1] was 2.51%; in assay [2] it was 2.17%; in assay [3], 1.53%.
The corresponding values for `CCOc1cc(C)ccc1N(C1CCN(CCCCNC(=O)c2ccc(-c3ccc(C(F)(F)F)cc3)cc2)CC1)S(=O)(=O)c1ccccc1` are 0.32%, 1.25% and -0.57%.
The corresponding values for `NCc1ccc(CNCc2cccc(-c3cccc(-c4nc5cc(F)ccc5[nH]4)c3)c2)cc1` are 9.71%, 9.36% and 8.54%.
On the same counts, the results for `O=C(NCCN1CCC(NC(=O)c2ccc(-c3ccccn3)s2)CC1)c1cccc(C(F)(F)F)c1` are 3.66%, 2.93% and 3.43%.
In the case of `O=C(Nc1ccc(-c2cccc(-c3nc4ccccc4[nH]3)c2)cc1)c1cnn2cccnc12`, the figures for the inhibition in assay [1], in assay [2] and in assay [3] were 7.76%, 2.12% and -0.16%, respectively.
On the same counts, the results for `Cc1ccc(-c2cc(C(=O)Nc3ccc(S(=O)(=O)N(C)Cc4ccccc4)cc3)[nH]n2)c(O)c1` are 0.95%, 0.3% and 1.49%.

What is called inhibition is the change of the read-out against control, counted positive when it falls.
